Data on 18 compounds can be found in PubChem BioAssay (Tox21).

Each structure is given as a SMILES string. Inconclusive results are not listed. Unmarked numbers belong to inactive results. Active and inactive are the calls of the source. Calls follow the shape of the dose curve; as a rule, active = well fitted curve in the direction sought with a large enough effect in the repeat runs; inconclusive = weak or mixed curves; inactive = no such curve, though single readings can be large; an effect the other way counts as inactive or inconclusive.

A short description of assay [1]: A CellTox Green Cytotoxicity Assay to monitor cytotoxicity in HEK293 cells - 40 hour (AID 1224871). Also: nearly all actives have a fitted effect of over 45% in size. Also: potency is read from the fitted curve at half-maximal effect. The method in brief:
(§1)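 Fluorescence from a DNA-binding dye excluded by viable cells was measured repeatedly in the same HEK293 wells (600 cells/well) during continuous compound exposure at 37 C. Each assay gives one read point: 0, 8, 16, 24, 32 or 40 h.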

Assay [2] in a line: qHTS RealTime-Glo MT Cell Viability Assay in HEK293 cells - 16 hour (AID 1224872). Also: nearly all actives have a fitted effect of over 50% in size. Also: potency is read from the fitted curve at half-maximal effect. As to activity change, negative = cytotoxicity: top concentration of the series differs between compounds. In short, it runs like this: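 Tox21 10K qHTS, HEK293, 600 cells/well, RealTime-Glo reagent co-dispensed with cells; 5 h preincubation, compound by pintool, 37 C, luminescence at 0–40 h.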
For orientation: In qHTS, concentration-response curves come from the screen itself.

A short description of assay [3]: qHTS RealTime-Glo MT Cell Viability Assay in HepG2 cells - 8 hour (AID 1224873). Also: nearly all actives have a fitted effect of over 55% in size. In short, it runs like this: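 HepG2 cells mixed with RealTime-Glo MT reagents (NanoLuc plus cell-permeant prosubstrate) were seeded at 600 cells/well, incubated 5 h at 37 C/5% CO2, then pinned with compounds in DMSO; nonlytic luminescence tracked viability during 40 h treatment.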
Assay [4] in a line: qHTS RealTime-Glo MT Cell Viability Assay in HEK293 cells - 40 hour (AID 1224874). Also: nearly all actives have a fitted effect of over 50% in size. Also: potency is read from the fitted curve at half-maximal effect. Particulars: RealTime-Glo luminescence; max response: hits give low values. In short, it runs like this: (§2)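 Luminescence, which tracks viable cell number through reduction of the prosubstrate to a NanoLuc substrate, was read over continuous 37 C culture. Cells (600/well) were premixed with reagent and rested 5 h before 23 nL of compound in DMSO was pinned.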

The nature of assay [5]: A CellTox Green Cytotoxicity Assay to monitor cytotoxicity in HEK293 cells - 24 hour (AID 1224875). Also: nearly all actives have a fitted effect of over 45% in size. Also: potency is read from the fitted curve at half-maximal effect. As to activity change: series mostly up to about 77 µM. The method in brief:
as §1

Assay [6] in a line: A CellTox Green Cytotoxicity Assay to monitor cytotoxicity in HepG2 cells - 16 hour (AID 1224876). Also: nearly all actives have a fitted effect of over 45% in size. Also: potency is read from the fitted curve at half-maximal effect. The method in brief:
(§3)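 Real-time cytotoxicity: fluorescence of a cell-impermeant cyanine dye binding DNA of dead HepG2 cells, measured repeatedly (0–40 h) during compound exposure at 37 C. Cells seeded 600/well with reagent, dosed after 5 h.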

The nature of assay [7]: qHTS RealTime-Glo MT Cell Viability Assay in HepG2 cells - 32 hour (AID 1224877). Also: nearly all actives have a fitted effect of over 55% in size. In short, it runs like this:
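Cells + NanoLuc/prosubstrate dispensed (600 cells/well) → 5 h at 37 C/5% CO2 → compounds in DMSO transferred → 40 h incubation at 37 C, luminescence read at 0, 8, 16, 24, 32, 40 h.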

Assay [8] in a line: A CellTox Green Cytotoxicity Assay to monitor cytotoxicity in HepG2 cells - 24 hour (AID 1224878). Also: nearly all actives have a fitted effect of over 45% in size. Also: potency is read from the fitted curve at half-maximal effect. The method in brief:
as §3

A short description of assay [9]: A CellTox Green Cytotoxicity Assay to monitor cytotoxicity in HepG2 cells - 40 hour (AID 1224879). Also: nearly all actives have a fitted effect of over 40% in size. Also: potency is read from the fitted curve at half-maximal effect. In short, it runs like this:
as §3

Assay [10] is described as follows: qHTS RealTime-Glo MT Cell Viability Assay in HEK293 cells - 0 hour (AID 1224880). In short, it runs like this:
as §2
% is scaled to controls: 0 for no effect and ±100 for the full control effect.

For the compound `CCOC(=O)/C=C/C(=O)O`, the Potency entry in assay [1], in assay [2], in [3], in assay [5], in assay [6] and in assay [7] was “inactive” each time. Further, the Potency result in assay [8], in assay [9] and in [10] was “inactive” in each case. Also, the max response in assay [4] was 16.2%.

In the case of `C[C@@H]1C[C@H]2[C@@H]3CCC4=CC(=O)C=C[C@]4(C)[C@@]3(F)[C@@H](O)C[C@]2(C)[C@H]1C(=O)CO`, the Potency result in assay [1], in [2], in assay [3], in assay [5], in assay [6] and in assay [7] was “inactive” throughout. Further, the Potency entry in [8], in assay [9] and in [10] was “inactive” throughout. In assay [4], the max response is -9.79%.

For the compound `CCCC1C(CC)=CC(CC)=CN1c1ccccc1` (stereo not drawn), the Potency entry in [1], in [3], in assay [5], in assay [6], in assay [7] and in assay [8] was “inactive” each time. Moreover, the Potency entry in assay [9] and in assay [10] was “inactive” each time. For the same compound, the results for the Potency in assay [2] and in [4] were 15.5 µM (active) and 13.8 µM (active), respectively.

Consider `c1cnc2c(n1)CCCC2`, for which the Potency in [1] is 43.6 µM (active); in [5] it was 43.6 µM (active); in [6], 38.9 µM (active); in assay [8], 38.9 µM (active); in [9], 38.9 µM (active). The Potency entry in [2], in [3], in [7] and in assay [10] was “inactive” each time. Besides, the max response in assay [4] was 1.7%.

For `CC1=CC(=O)CC(C)(C)C1(O)/C=C/C(C)=C\C(=O)O` (stereo not drawn), the Potency result in assay [1], in assay [2], in [3], in assay [5], in assay [6] and in assay [7] was “inactive” in each case. The Potency entry in assay [8], in assay [9] and in assay [10] was “inactive” in each case. Besides, the max response in assay [4] is 8.54%.

`CC(N)CN` (stereo not drawn): the Potency entry in assay [1], in [2], in [3], in [5], in assay [6] and in [7] was “inactive” each time. The Potency entry in [8], in assay [9] and in [10] was “inactive” in each case. In addition, the max response in [4] was 2.08%.

In the case of `Cn1c(=O)c2c(ncn2CC(=O)O)n(C)c1=O`, the Potency result in assay [1], in [2], in [3], in assay [5], in [6] and in assay [7] was “inactive” throughout. Also, the Potency entry in assay [8], in assay [9] and in [10] was “inactive” in each case. Besides, in assay [4], the max response is 1.42%.

Consider `CCOC(=O)c1ccccc1OC`, for which the Potency entry in [1], in [2], in [3], in assay [5], in [6] and in assay [7] was “inactive” throughout. The Potency result in [8], in assay [9] and in assay [10] was “inactive” throughout. Further, in [4], the max response was -4.86%.

In the case of `CC(C)=CC=O`, the Potency entry in assay [1], in assay [2], in assay [3], in [5], in assay [6] and in assay [7] was “inactive” throughout. Besides, the Potency entry in assay [8], in assay [9] and in assay [10] was “inactive” in each case. The max response in [4] is 12.5%.

`COCCOC`: the Potency result in assay [1], in [3], in assay [5], in assay [6], in assay [7] and in assay [8] was “inactive” in each case. In addition, the Potency result in assay [9] and in assay [10] was “inactive” throughout. Besides, the Potency in assay [2] is 0.932 µM (active); in [4], 0.83 µM (active).

Regarding `CCCCCCCCCCCCCCCCBr`, the cytotoxicity increase was -0.351% [at 15.8 µM] in [1], -3.1% [at 15.8 µM] in assay [6] and -7.84% [at 15.8 µM] in assay [9]. The activity change, negative = cytotoxicity in assay [2] was 6.53% [at 15.8 µM]; in assay [10] it was 6.45% [at 15.8 µM]. In [3], the viability change, negative = cytotoxic was 2.68% [at 15.8 µM]. In addition, in assay [4], the max response is 4.08%. In addition, the activity change in assay [5] was 2.71% [at 15.8 µM, hits give high values]. The activity change, negative = cytotoxic in [7] was 2.91% [at 15.8 µM]. The cytotoxicity in [8] is -6.35% [at 15.8 µM].

As to `CC(C)(O)c1ccccc1CC[C@@H](SCC1(CC(=O)O)CC1)c1cccc(/C=C/c2ccc3ccc(Cl)cc3n2)c1`, the Potency result in assay [1], in [2], in assay [3], in assay [5], in assay [6] and in [7] was “inactive” throughout. Besides, the Potency entry in assay [8] and in assay [10] was “inactive” throughout. Besides, the max response in assay [4] was 0.38%.

Take `Fc1c(F)c(F)c(Br)c(F)c1F`: the Potency result in assay [1], in [2], in assay [3], in assay [5], in assay [6] and in [7] was “inactive” throughout. Further, the Potency entry in assay [8] and in assay [10] was “inactive” in each case. For the same compound, in [4], the max response is 0.266%.

Consider `CC(C)C(=O)O`, for which the Potency result in assay [1], in assay [2], in [3], in assay [5], in assay [6] and in assay [7] was “inactive” in each case. Besides, the Potency entry in assay [8], in assay [9] and in [10] was “inactive” each time. Also, the max response in assay [4] is 9.49%.

Turning to `CCCCCCCCCCOS(=O)(=O)O`, the Potency result in assay [1], in assay [2], in assay [3], in assay [5], in assay [6] and in [7] was “inactive” throughout. For the same compound, the Potency entry in assay [8], in [9] and in assay [10] was “inactive” throughout. In addition, the max response in assay [4] is -3.11%.

As to `CC(=O)N(c1onc(C)c1C)S(=O)(=O)c1ccc(N)cc1`, the Potency entry in assay [1], in assay [2], in assay [3], in assay [5], in assay [6] and in assay [7] was “inactive” each time. Further, the Potency result in [8], in assay [9] and in assay [10] was “inactive” in each case. Also, the max response in [4] was 4.86%.

On to `Nc1c(I)cc(I)c(C(=O)N(CCC(=O)O)c2ccccc2)c1I`, for which the Potency entry in assay [1], in assay [2], in assay [3], in assay [5], in [6] and in assay [7] was “inactive” throughout. Also, the Potency result in [8], in assay [9] and in assay [10] was “inactive” each time. In addition, the max response in assay [4] is -10.8%.

As to `Cc1ccc(S)cc1`, the Potency result in assay [1], in [2], in [3], in assay [5], in [6] and in assay [7] was “inactive” in each case. Also, the Potency entry in [10] was “inactive”. Besides, in [4], the max response was 4.48%. In addition, the Potency in [8] and in assay [9] was 17.4 µM (active) in each case.
